Only a selection was taken, and hits are over-represented in it overall.
PKM2 inh: PKM2 (human) enzyme inhibition; P14618; Potency, µM (doses to about 57.5 µM), hits mostly inhibitors; AID 1634; 260,000 tested, 0.058% active; purified PKM2, ATP generation, Kinase-Glo luminescence; active = well fitted inhibition curve with a large enough effect; note: nearly all actives have a fitted effect of over 60% in size
Target sequence (P14618 whole entry, looked up): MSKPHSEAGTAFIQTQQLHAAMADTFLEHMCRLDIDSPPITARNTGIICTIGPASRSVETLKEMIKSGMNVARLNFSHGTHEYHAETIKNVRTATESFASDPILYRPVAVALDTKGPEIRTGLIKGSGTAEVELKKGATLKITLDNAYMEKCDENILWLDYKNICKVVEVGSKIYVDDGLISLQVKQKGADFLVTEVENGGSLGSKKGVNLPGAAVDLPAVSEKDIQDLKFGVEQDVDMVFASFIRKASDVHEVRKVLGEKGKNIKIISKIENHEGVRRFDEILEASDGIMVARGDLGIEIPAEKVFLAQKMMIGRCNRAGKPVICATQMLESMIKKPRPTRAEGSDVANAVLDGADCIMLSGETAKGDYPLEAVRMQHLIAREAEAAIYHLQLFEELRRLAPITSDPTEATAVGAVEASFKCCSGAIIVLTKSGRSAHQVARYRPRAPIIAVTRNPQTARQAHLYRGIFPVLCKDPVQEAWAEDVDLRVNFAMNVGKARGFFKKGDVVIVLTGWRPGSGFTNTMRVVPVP
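Coupled luciferase luminescence (Kinase-Glo) detects ATP generated from 0.1 mM ADP and 0.5 mM PEP in imidazole buffer pH 7.2 with KCl, MgCl2; 1 h at room temperature. Enzyme at intermediate activity; normalized to uninhibited and no-enzyme controls.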
Large screens that a line does not name were inactive.

NC12CC3CC(C1)CC(O)(C3)C2	none
Cc1ccc(Nc2cc(C)c3c(O)cccc3n2)cc1C	none
O=C(NNC(=O)c1cc2cc(Br)ccc2oc1=O)c1ccc(O)cc1O	none
CNC(=O)c1cc2ncc(C(F)(F)F)cc2s1	none
COc1cc(F)ccc1S(=O)(=O)n1c(C)nc2ccccc21	none
CN(C)c1ccc(N=Nc2nc3ccccc3n2C)cc1	PKM2 inh 16µM
COc1ccccc1NCC(=O)NNC(C)C(=O)Nc1cccc(Cl)c1 (stereo not drawn)	none
COc1cccc(NC(=O)CCN2C(=O)c3ccc([N+](=O)[O-])cc3C2=O)c1	none
COc1ccc(S(=O)(=O)N2CCN(C(=O)c3cccs3)CC2)cc1	none
COCCN(C(=O)/C=C/c1cccc([N+](=O)[O-])c1)c1c(N)n(Cc2ccccc2)c(=O)[nH]c1=O	none
O=C1C=CC(=O)N1c1ccc(Sc2ccc([N+](=O)[O-])cc2)cc1	none
Cc1nc2ccc(S(=O)(=O)NCC(=O)N(C)Cc3ccco3)cc2s1	none
CCOC(=O)c1ccc(-n2c(CCC(=O)O)ccc2-c2cccs2)cc1	none
CCC(=O)Oc1ccc(C(=O)Nc2ccc3c(c2)OCO3)cc1	PKM2 inh 14µM
CC1=NN(c2ccc([N+](=O)[O-])cc2)C(=O)/C1=C\N(C)C	PKM2 inh 16µM
COc1ccc2cc(/C(C)=N/NC(=O)C3CC3)ccc2c1	none
COc1cccc(CNc2nc3ccccc3n2C)c1O	none
CCN(CC)c1ccc(/C=C2\SC(=O)N(C(C)C)C2=O)o1	none
CSc1sc(-c2ccnc(=S)[nH]2)c(-c2ccccc2)c1C#N	none
Cc1cc(-c2ccccc2)nc(N(C)NC(=O)c2c(F)cccc2F)c1S(C)(=O)=O	none
Cc1ccc(CNC(=O)c2cc3c(=O)n(C)c4ccccc4c3n2C)o1	none
CC1=C(C#N)C(=O)NC(=O)/C1=C\c1ccc(-c2cc(C)c(C)cc2[N+](=O)[O-])o1	none
CCCn1c(NC(=O)c2ccco2)nc2ccccc21	none
Cc1cc(C)c2[nH]c(=O)c(CN(Cc3ccco3)C(=O)C3CCCO3)cc2c1 (stereo not drawn)	none
COc1cccc2nc3cc(C)c(C)cc3nc12	PKM2 inh 14µM
COc1ccc(N2CCN(C(=O)c3ccc(NS(=O)(=O)c4cccc(F)c4)cc3)CC2)cc1	none
COc1ccc(NC(=O)c2[nH]c(C)c(C(C)=O)c2C)cc1	none
Cc1cccc2cc(CN(Cc3ccco3)C(=O)c3ccncc3)c(=O)[nH]c12	none
Cc1nc(NC(=O)c2ccco2)sc1C(=O)O	PKM2 inh 13µM
CCOc1ccc(S(=O)(=O)N2CCc3cc(OC)c(OC)cc3C2)cc1	none
Cc1ccccc1-c1noc(-c2ccccc2C(=O)NCc2ccco2)n1	none
O=C1NC(=S)S/C1=C1\Sc2ccccc2N1CCCS(=O)(=O)O	PKM2 inh 11µM
CS(=O)(=O)Nc1ccc(C(=O)NCc2ccc3c(c2)OCO3)cc1	none
COc1ccc(C(=O)Nc2scc(-c3ccc(Cl)cc3Cl)c2C(N)=O)cc1	none
COc1ccc(N2C(=O)CC(Sc3nnnn3-c3ccc(F)cc3)C2=O)cc1 (stereo not drawn)	none
COc1ccc2c(c1)-c1nc(NC(=O)c3cccs3)sc1CC2	none
O=CN/C=C/c1cc(O)ccc1O	PKM2 inh 10µM
O=C(Nc1ccc2c(c1)C(=O)NC2=O)c1ccccc1Cl	none
O=C(NCc1ccco1)c1cc2ccc(O)cc2oc1=O	PKM2 inh 11µM
COc1ccc2nc3c(cc2c1)Cc1ccccc1-3	PKM2 inh 14µM
Cc1cc2[nH]c(=O)c(=O)[nH]c2cc1S(=O)(=O)Nc1cccc(Cl)c1C	none
COc1ccc2nc(NC(=O)c3ccoc3C)sc2c1	PKM2 inh 16µM
O=C(CSc1n[nH]c(=O)n1C1CC1)NCc1ccccc1Cl	none
CC(C)c1ccc2oc3nc(N)c(C(=O)O)cc3c(=O)c2c1	PKM2 inh 14µM
COc1ccc2nc(NC(=O)CCNC(=O)c3ccccc3Cl)sc2c1	none
CNc1ccccc1-c1nc2ccccc2n(C)c1=O	none
O=C(CSc1nnc(SCc2ccccc2)s1)N/N=C/C=C/c1ccco1	none
CN(C)S(=O)(=O)c1ccc(N)c([N+](=O)[O-])c1	none
O=C(CCC(=O)N1CCN(S(=O)(=O)c2cccc(F)c2)CC1)c1cccs1	none
COc1ccc(C(=O)O/N=C(/C)c2cccs2)cc1	PKM2 inh 14µM
CC(C(=O)Nc1cccc([N+](=O)[O-])c1)N1CCN(C/C=C/c2ccccc2)CC1 (stereo not drawn)	none
Oc1ccc(Nc2nc(-c3cccnc3)cs2)cc1	none
Cn1c(-c2ccc([N+](=O)[O-])cc2)nc2ccccc21	none
Cc1ccnc(NS(=O)(=O)c2ccc3c(c2)CCO3)c1	none
CNc1nc(-c2ccccc2)[n+](-c2ccc(C)cc2)s1	PKM2 inh 10µM
CC(=O)c1sc(NC(=O)c2ccc(Cn3cc(Br)cn3)o2)nc1C	none
c1ccc(CNc2ncnc3scc(-c4cccs4)c23)nc1	none
Cc1c(Br)cc(C(=O)NCc2ccco2)c(C)c1C	none
O=C(/C=C/c1ccccc1Cl)Nc1cccc(O)c1	none
COc1ccc(NC(=O)c2cc([N+](=O)[O-])ccc2O)cc1	PKM2 inh 16µM
N#CCCN1CCN(S(=O)(=O)c2ccc3c(c2)OCCCO3)CC1	none
CC(=O)Oc1ccc(C(=O)Nc2cccc(C(=O)c3cccc(NC(=O)c4ccc(OC(C)=O)cc4)c3)c2)cc1	none

Compound activity deposited in PubChem BioAssay by National Center for Advancing Translational Sciences (NCATS).
